Experimental data as given in PubChem BioAssay (NCATS).
Unmarked numbers belong to inactive results. Records with an inconclusive call do not appear. Where a call stands in place of a potency, no number is given. Activity calls are given as the source filed them. Unless noted, calls come from the whole dose curve.

Experiments:
[1] = Validation screen for inhibitors of Lassa infection (AID 463096); note: potency is the fitted concentration of half-maximal effect
[2] = Inducers of the Endoplasmic Reticulum Stress Response (ERSR) in human glioma: Validation (AID 504836; active = well fitted curve in the direction sought with a large enough effect)
Summary of the method: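 ERSR induction read as luciferase luminescence (Bright-Glo, 10 min at room temperature) in stably transfected human U87-MG glioma cells exposed to compounds for 16 h, using GRP78 as sensor.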

[3] = qHTS for Inhibitors of the Functional Ribonucleoprotein Complex (vRNP) of Lassa (LASV) Arenavirus: LASV Primary Screen - GLuc reporter signal (AID 1347082; calls by dose curve; tested in HEK293 reporter line; note: series mostly up to about 57 µM; nearly all actives have a fitted effect of over 60% in size)
[4] = qHTS for Inhibitors of the Functional Ribonucleoprotein Complex (vRNP) of Lassa (LASV) Arenavirus: Viability assay - alamar blue signal for LASV Primary Screen (AID 1347083; calls by dose curve; tested in HEK293 reporter line; note: series mostly up to about 57 µM; nearly all actives have a fitted effect of over 80% in size)
[5] = qHTS for Inhibitors of the Functional Ribonucleoprotein Complex (vRNP) of Lymphocytic Choriomeningitis Arenaviruses (LCMV): Viability assay - alamar blue signal for LCMV Primary Screen (AID 1347085; calls by dose curve; tested in HEK293 reporter line; note: series mostly up to about 57 µM; nearly all actives have a fitted effect of over 80% in size)
[6] = biological target: Nucleoprotein (Lymphocytic choriomeningitis virus (strain Armstrong)) (UniProt P09992); assay: qHTS for Inhibitors of the Functional Ribonucleoprotein Complex (vRNP) of Lymphocytic Choriomeningitis Arenaviruses (LCMV): LCMV Primary Screen - GLuc reporter signal (AID 1347086); note: series mostly up to about 57 µM; nearly all actives have a fitted effect of over 70% in size
Sequence of Nucleoprotein (Lymphocytic choriomeningitis virus (strain Armstrong)) (P09992 whole entry, looked up): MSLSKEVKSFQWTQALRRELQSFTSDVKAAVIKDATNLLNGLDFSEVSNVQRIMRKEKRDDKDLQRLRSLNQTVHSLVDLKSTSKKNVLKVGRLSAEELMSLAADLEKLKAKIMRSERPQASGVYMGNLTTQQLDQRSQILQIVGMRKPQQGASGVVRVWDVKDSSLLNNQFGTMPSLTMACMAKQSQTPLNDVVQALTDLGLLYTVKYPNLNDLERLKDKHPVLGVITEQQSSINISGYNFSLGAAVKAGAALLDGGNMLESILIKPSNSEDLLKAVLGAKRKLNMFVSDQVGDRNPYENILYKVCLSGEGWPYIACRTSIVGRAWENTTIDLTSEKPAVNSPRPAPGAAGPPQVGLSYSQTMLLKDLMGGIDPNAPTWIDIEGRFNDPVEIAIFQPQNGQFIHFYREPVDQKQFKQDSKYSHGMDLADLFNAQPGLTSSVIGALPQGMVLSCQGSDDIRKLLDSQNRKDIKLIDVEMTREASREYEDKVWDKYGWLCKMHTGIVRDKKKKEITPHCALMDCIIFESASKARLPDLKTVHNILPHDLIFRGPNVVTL

Structure (SMILES) | Potency [1] | outcome [2] | Potency [3] | Potency [4] | Potency [5] | Potency [6]
CC(C)C[C@H](NC(=O)C1OC1C(=O)O)C(=O)NCCCCN=C(N)N (some centres undefined) | inactive | inactive | inactive | inactive | inactive | inactive
COc1cccc(OC)c1OCCNCC1COc2ccccc2O1 (centres undefined) | inactive | inactive | inactive | inactive | inactive | inactive
C=CCN1CCc2cc(O)c(O)cc2C(c2ccccc2)C1 (centres undefined) | inactive | inactive | inactive | inactive | inactive | inactive
COc1cccc(OC)c1OCCNCC1CSc2ccccc2O1 (centres undefined) | inactive | inactive | inactive | inactive | inactive | inactive
CCCCCCCCCC(=O)NC(CN1CCOCC1)[C@H](O)c1ccccc1 (some centres undefined) | inactive | inactive | inactive | inactive | inactive | inactive
S=C(S)OC1CC2CC1C1CCCC21 (centres undefined) | inactive | inactive | inactive | inactive | inactive | inactive
CC(N)(C(=O)O)c1ccc(C(=O)O)cc1 (centres undefined) | inactive | inactive | inactive | inactive | inactive | inactive
C[C@@H](CN1CCC(Cc2ccccc2)CC1)[C@@H](O)c1ccc(O)cc1 | inactive | inactive | inactive | inactive | inactive | inactive
O=C(O)CC1CCCc2ccccc2C1O (centres undefined) | inactive | inactive | inactive | inactive | inactive | inactive
c1ccc(C2CN3CCSC3=N2)cc1 (centres undefined) | inactive | inactive | inactive | inactive | inactive | inactive
COc1cc(C(O)CO)ccc1OS(=O)(=O)O (centres undefined) | inactive | inactive | inactive | inactive | inactive | inactive
NC(=O)CC[C@H](N)C(=O)O | inactive | inactive | inactive | inactive | inactive | inactive
CCCCCCCCCCCCCCCC(=O)NCC(COP(=O)([O-])OCC[N+](C)(C)C)OCC (centres undefined) | 11.2 µM (active) | inactive | inactive | inactive | inactive | inactive
O=C(O)C1CN(CCCP(=O)(O)O)CCN1 (centres undefined) | inactive | inactive | inactive | inactive | inactive | inactive
O=C(O)/C=C/C(O)c1ccc(Cl)cc1 (centres undefined) | inactive | inactive | inactive | inactive | inactive | inactive
NCC(O)(CS(=O)(=O)O)c1ccc(Cl)cc1 (centres undefined) | inactive | inactive | inactive | inactive | inactive | inactive
CC(C)(C)NCC(O)COc1cccc2[nH]c(=O)[nH]c12 (centres undefined) | inactive | inactive | inactive | inactive | inactive | inactive

Structure (SMILES) | Potency [1] | outcome [2] | Potency [3] | Potency [4] | Potency [5] | Potency [6]
Oc1cc(O)c2c(c1)O[C@H](c1ccc(O)c(O)c1)[C@@H](O)C2 | inactive | inactive | inactive | inactive | inactive | inactive
COc1cc(C(O)C(=O)O)ccc1O (centres undefined) | inactive | inactive | inactive | inactive | inactive | inactive
OCC1NCC(O)C(O)C1O (centres undefined) | inactive | inactive | inactive | inactive | inactive | inactive
CNCCC(Oc1ccccc1C)c1ccccc1 (centres undefined) | inactive | inactive | inactive | inactive | inactive | inactive
O=C(O)[C@@H]1C[C@H](C(=O)O)N1 | inactive | inactive | inactive | inactive | inactive | inactive
O=C(O)/C=C/c1cnc[nH]1 | inactive | inactive | inactive | inactive | inactive | inactive
Oc1cc2c(cc1O)C(c1ccccc1)CNCC2 (centres undefined) | inactive | inactive | inactive | inactive | inactive | inactive
C#CCN1C(C)=C(C(=O)OC)C(c2cccc([N+](=O)[O-])c2)C(C(=O)OCC)=C1C (centres undefined) | inactive | inactive | inactive | inactive | inactive | inactive
O=C(O)CCC(=O)N1CCCC1C(=O)O (centres undefined) | inactive | inactive | inactive | inactive | inactive | inactive
COC1(C2=NCCN2)COc2ccccc2O1 (centres undefined) | inactive | inactive | inactive | inactive | inactive | inactive
N=S(=O)(O)Cc1noc2ccccc12 | inactive | inactive | inactive | inactive | inactive | inactive
CC(C)C[C@H](NC(=O)[C@H](O)[C@H](N)Cc1ccccc1)C(=O)O | inactive | inactive | inactive | inactive | inactive | inactive
CCOC(=O)C12CC1/C(=N/O)c1ccccc1O2 (centres undefined) | inactive | inactive | inactive | inactive | inactive | inactive
Nc1ncnc2c1ncn2C1CCCO1 (centres undefined) | inactive | inactive | inactive | inactive | inactive | inactive
CCCCCC(O)CCCC(=O)O (centres undefined) | inactive | inactive | inactive | inactive | inactive | inactive
CN1C2CCC1CC(OC(=O)c1c[nH]c3ccccc13)C2 (centres undefined) | inactive | inactive | inactive | inactive | inactive | inactive
NC1CCN(O)C1=O (centres undefined) | inactive | inactive | inactive | inactive | inactive | inactive
